The supplement of paper PMC9262897, “Low-cost anti-mycobacterial drug discovery using engineered E. coli” (Nature Communications, 2022)
Counter-ions that a name gives are not always drawn. ± gives the standard deviation of the averaged measurements.

Test system: E. coli TESEC Mtb Alr
Experiment: growth (OD600 after 10 h); higher = more growth (less inhibition)
Conditions: compound 0.1 mM
Description: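 TESEC Mtb Alr E. coli, or the Alr+ wild-type control, in 384-well plates with Prestwick library compounds at 0.1 mM and 1% DMSO, across arabinose induction levels of 1E3 to 1E7 nM. Growth is read as OD600 after 10 h at 37 °C in triplicate biological replicates.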

[1] = arabinose 1000 nM, raw OD600 reference: median of DMSO wells 0.294, cell-free background 0.041
[2] = arabinose 10000 nM, raw OD600 reference: median of DMSO wells 0.264, cell-free background 0.041
[3] = arabinose 100000 nM, raw OD600 reference: median of DMSO wells 0.201, cell-free background 0.041
[4] = arabinose 1000000 nM, raw OD600 reference: median of DMSO wells 0.193, cell-free background 0.041
[5] = arabinose 10000000 nM, raw OD600 reference: median of DMSO wells 0.146, cell-free background 0.041

SMILES | growth [1] | growth [2] | growth [3] | growth [4] | growth [5]
CC(=O)O[C@H]1C[C@H](O[C@H]2[C@@H](O)C[C@H](O[C@H]3[C@@H](O)C[C@H](O[C@H]4CC[C@@]5(C)[C@H](CC[C@@H]6[C@@H]5C[C@@H](O)[C@]5(C)[C@@H](C7=CC(=O)OC7)CC[C@]65O)C4)O[C@@H]3C)O[C@@H]2C)O[C@H](C)[C@H]1O[C@@H]1O[C@H](CO)[C@@H](O)[C@H](O)[C@H]1O [Lanatoside C] | 0.261 ± 0.024 | 0.26 ± 0.0028 | 0.295 ± 0.031 | 0.19 ± 0.0089 | 0.243 ± 0.024
CN1[C@@H]2CC[C@H]1C[C@@H](OC(=O)[C@H](CO)c1ccccc1)C2 [Hyoscyamine (L)] | 0.293 ± 0.024 | 0.272 ± 0.0055 | 0.23 ± 0.011 | 0.176 ± 0.005 | 0.158 ± 0.011
O=C(CCCN1CCC(n2c(=O)[nH]c3ccccc32)CC1)c1ccc(F)cc1 [Benperidol] | 0.269 ± 0.0074 | 0.263 ± 0.0054 | 0.179 ± 0.036 | 0.135 ± 0.0025 | 0.149 ± 0.0063
CCCC(C)(COC(N)=O)COC(=O)NC(C)C (stereo not given) [Carisoprodol] | 0.287 ± 0.011 | 0.283 ± 0.0077 | 0.211 ± 0.014 | 0.198 ± 0.0098 | 0.142 ± 0.0024
CCC1(c2ccc(N)cc2)CCC(=O)NC1=O (stereo not given) [Glutethimide, para-amino] | 0.279 ± 0.016 | 0.251 ± 0.01 | 0.222 ± 0.029 | 0.178 ± 0.0065 | 0.146 ± 0.0091
COc1cccc(C2(O)CCCCC2CN(C)C)c1 (stereo not given) [Tramadol hydrochloride] | 0.308 ± 0.012 | 0.271 ± 0.0049 | 0.193 ± 0.0059 | 0.193 ± 0.012 | 0.1352 ± 0.00092
CC(C)N(CCC(C(N)=O)(c1ccccc1)c1ccccn1)C(C)C (stereo not given) [Disopyramide] | 0.285 ± 0.018 | 0.25 ± 0.0026 | 0.195 ± 0.0071 | 0.171 ± 0.0034 | 0.14 ± 0.0064
c1ccc2nc(N3CCNCC3)ccc2c1 [Quipazine dimaleate salt] | 0.298 ± 0.016 | 0.25 ± 0.0049 | 0.212 ± 0.04 | 0.177 ± 0.0045 | 0.148 ± 0.0043
